Test [1] is described as follows: NCI Yeast Anticancer Drug Screen. Data for the rad50 strain (AID 155).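 Also: 0% = growth of vehicle-only cultures of the same strain.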 The following applies: S. cerevisiae rad50 strain growth inhibition; at 50.0 µM; active compounds read high. The procedure, abridged:
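Compounds were tested on a yeast strain with an engineered DNA damage repair alteration; the reported value is growth inhibition normalised to vehicle treatment.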

Test [2] in a line: NCI Yeast Anticancer Drug Screen. Data for the mec2-1 strain (AID 157). Conditions: S. cerevisiae mec2-1 strain, at 50.0 µM, active compounds read high. The procedure, abridged:
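Strain: mec2-1 (DNA repair/cell cycle alteration). Compound exposure, then growth measured; inhibition expressed relative to vehicle.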

The nature of test [3]: NCI Yeast Anticancer Drug Screen. Data for the sgs1 mgt1 strain (AID 161).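 Also: 0% = growth of cultures given vehicle only.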 Conditions: S. cerevisiae sgs1 mgt1 strain, at 50.0 µM, active compounds read high. The essentials: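 Read-out: growth inhibition vs vehicle controls. Cells: mutant yeast strain deficient in DNA damage repair.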
Test [4] in a line: NCI Yeast Anticancer Drug Screen. Data for the cln2 rad14 strain (AID 165).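 Also: 0% = growth equal to vehicle treated cultures.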 The following applies: S. cerevisiae cln2 rad14 strain, at 50.0 µM, active compounds read high. The essentials: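 Compounds are applied to the cln2 rad14 yeast strain, and growth is then compared with that of vehicle-treated cultures to give inhibition.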
Test [5] is described as follows: NCI Yeast Anticancer Drug Screen. Data for the bub3 strain (AID 167). The following applies: S. cerevisiae bub3 mutant strain, at 50.0 µM, active compounds read high. The essentials:
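Growth of a checkpoint-deficient yeast mutant is measured after compound exposure. Values represent inhibition relative to vehicle.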

The nature of test [6]: NCI Yeast Anticancer Drug Screen. Data for the mlh1 rad18 strain (AID 175). Conditions: S. cerevisiae mlh1 rad18 strain growth inhibition; at 50.0 µM; active compounds read high. The essentials: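 Read-out is yeast growth inhibition, calculated against vehicle-only controls. The compound was applied to a strain engineered with DNA damage repair alterations.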

The panel holds about 79,000 compounds, 15% with a hit somewhere; the sample as a whole holds those more often. A number with no mark means an inactive call. Activity calls are given as the source filed them. Rule as the data show it: active = growth inhibition above about 70%; inactive = the rest.

For `Cc1nc2ccc(S(=O)(=O)Nc3ccc(Cl)cc3)cc2c(=O)n1NC(=O)CNc1ccc(Cl)cc1`, the growth inhibition was 33.3% in test [1]; 22.4% in test [2]; 42.2% in test [3]; 15.6% in test [4]; 19.9% in test [5]; 24.2% in test [6].

As for `CN(C)C(=O)C1C2CCCC(CC2)C1C(=O)N(C)C` (stereo unspecified), the growth inhibition was 13.7% in test [1]; 19.6% in test [2]; 21.2% in test [3]; 20.5% in test [4]; 18% in test [5]; 20.2% in test [6].

On to `CC(=O)c1ccccc1NC(=O)C(=O)C(C(=O)c1ccccc1-c1ccccc1)C1OC(=O)c2ccccc21` (stereo unspecified), for which the growth inhibition in test [1] is 25%; in test [2], 2.95%; in test [3] it was 8.3%; in test [4], -49.8%; in test [5] it was -1.35%; in test [6], 11.3%.

As to `CNc1cccc2c1C(C)C[C@]1(C)C(=O)Nc3ccccc3[C@H]21` (stereo partly specified), the growth inhibition in test [1] was -36.5%; in test [2] it was -19.7%; in test [3] it was -22.6%; in test [4], -31.1%; in test [5], -35.8%; in test [6], -80.3%.

Turning to `CC(=O)N(C(C)=O)n1c(-c2ccccc2)n[nH]c1=O`, the growth inhibition in test [1] is -7.55%; in test [2], -17.9%; in test [3], -14.3%; in test [4], 13.1%; in test [5], -10.1%; in test [6], 2.45%.

In the case of `O=[N+]([O-])c1ccc(N=NN2CCOCC2)cc1`, the growth inhibition in test [1] is -0.55%; in test [2] it was 3.5%; in test [3], -1.4%; in test [4] it was -1%; in test [5], -10.7%; in test [6] it was 6.55%.

In the case of `CCN(CC)CCCNc1cc(O)cc2cccnc12`, the growth inhibition in test [1] is -1.5%; in test [2], 5%; in test [3], 26.6%; in test [4], 2.6%; in test [5], 2.3%; in test [6] it was -0.35%.

Take `NCCNC(=O)CCC(CN(CC(=O)O)CC(=O)O)N(CC(=O)O)CC(=O)O` (stereo unspecified): the growth inhibition in test [1] is 42.8%; in test [2], 69.7%; in test [3], 44%; in test [4] it was 57%; in test [5], 39%; in test [6], 42.7%.

Regarding `CC1=C(CCC(=O)O)c2cc3nc(cc4[nH]c(cc5[nH]c(cc1n2)c(C)c5C(C)O)c(C)c4C(C)O)C(C)=C3CCC(=O)O` (stereo unspecified), the growth inhibition in test [1] is 12.4%; in test [2] it was 5.2%; in test [3], 7.7%; in test [4], 29.8%; in test [5] it was 21.6%; in test [6], 1.65%.

Regarding `O=C(CCl)NCCCCCNC(=O)CCl`, the growth inhibition in test [1] is -11.7%; in test [2] it was 2.85%; in test [3], -6.85%; in test [4], -31.7%; in test [5], 15.2%; in test [6] it was 17.6%.

Consider `CNC(=O)OCc1c(COC(=O)NC)c2n(c1C)CSC2`, for which the growth inhibition is 4.95% in test [1]; -14.4% in test [2]; -11.3% in test [3]; -7.9% in test [4]; -5.45% in test [5]; 2% in test [6].

In the case of `O=C(O)C(=O)O.[Co+3].[NH-]C(Cc1ccccc1)C(=O)[O-].[NH-]CCN(CC[NH-])CC[NH-]` (stereo unspecified), the growth inhibition in test [1] is 28.2%; in test [2], 15.8%; in test [3], 8.8%; in test [4], 22.6%; in test [5], 2.7%; in test [6], 25.6%.

`CC(=O)CCc1ccc(Cl)cc1`: the growth inhibition was -21.6% in test [1]; -3.55% in test [2]; -1% in test [3]; 3.1% in test [4]; 5.4% in test [5]; -4.4% in test [6].

Turning to `Cn1/c(=N\N=C2\C=C3CCCCC3(C)CC2)sc2ccccc21` (stereo unspecified), the growth inhibition in test [1] is 12.7%; in test [2] it was 12.2%; in test [3], 22.9%; in test [4], 33.2%; in test [5], -8.8%; in test [6], 47.1%.

`CCCCOC(=O)c1ccc(OC(=O)Nc2cccc(Cl)c2)cc1`: the growth inhibition was 13.2% in test [1]; 2.3% in test [2]; 6.15% in test [3]; 12.2% in test [4]; 70.7% (active) in test [5]; 30.1% in test [6].

Take `CC(=O)O[C@]12CCCC1C1(O)C(O)CCCC12` (stereo partly specified): the growth inhibition in test [1] is -30.7%; in test [2], -50.1%; in test [3], -72.3%; in test [4], -9.55%; in test [5], -30.6%; in test [6], -34.6%.

On to `C=C1CC[C@@H]2C(C)(C)CCC[C@@]2(C)[C@@H]1Cc1cc(O)ccc1O`, for which the growth inhibition in test [1] is 86.8% (active); in test [2] it was 88.6% (active); in test [3], 87% (active); in test [4], 87.2% (active); in test [5], 87.9% (active); in test [6] it was 87.5% (active).

Turning to `Cc1ccc(S(=O)(=O)OC(F)(F)C(F)(F)F)cc1`, the growth inhibition in test [1] was 7.8%; in test [2] it was 5.05%; in test [3] it was 7.95%; in test [4], -8.15%; in test [5], -4.05%; in test [6], 5.5%.

In the case of `O=C(NCCc1c[nH]c2ccccc12)C1CC1`, the growth inhibition in test [1] is -40%; in test [2] it was 16.6%; in test [3], -14.8%; in test [4] it was -32.2%; in test [5], 7.05%; in test [6], -25.9%.

Take `COc1ccc([N+](=O)[O-])c2ncncc12`: the growth inhibition is -14.4% in test [1]; -12% in test [2]; 0.8% in test [3]; 6.6% in test [4]; -10.9% in test [5]; 20.6% in test [6].

`CC(C)OC(=O)CO`: the growth inhibition was 29.6% in test [1]; 3.55% in test [2]; 14.2% in test [3]; 12.2% in test [4]; 10.5% in test [5]; 13.2% in test [6].

Source of the values: PubChem BioAssay (NCI).
